Source: PubChem BioAssay
This is a sample that favours compounds with a hit; in the whole collection about 12% have one here.
Sfp PPTase inh – qHTS Assay for Inhibitors of Bacillus subtilis Sfp phosphopantetheinyl transferase (PPTase); 4'-phosphopantetheinyl transferase ffp (Bacillus subtilis), Q9F4F7; 310,000 tested, 3.5% active; Potency, µM, actives largely listed as inhibitors; Biochemical Sfp PPTase activity, qHTS;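 further: the enzyme is Sfp with the accession as filed and its product quenches rhodamine fluorescence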
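Compounds were incubated with enzyme (final 15 nM) for 15 min at room temperature before substrate addition started the reaction. Fluorescence at 525 nm excitation, 598 nm emission was recorded immediately and after 30 minutes.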
G9a block – qHTS Assay for Inhibitors of Histone Lysine Methyltransferase G9a. Histone-lysine N-methyltransferase EHMT2 (Homo sapiens), Q96KQ7. G9a H3K9 monomethylation, AlphaScreen, 2 h. Potency, µM (top dose mostly 102 µM), hits mostly inhibitors. 350,000 tested, 8.8% active. AID 504332, 2011; further: nearly all actives have a fitted effect of over 75% in size
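Quantitative HTS format: methyltransferase activity on a biotin-tagged H3K9 peptide is measured by AlphaScreen, using a rabbit anti-monomethyl-H3K9 antibody with streptavidin donor and anti-IgG acceptor beads. Final levels are 20 nM enzyme, 500 nM peptide, 20 uM SAM; 2 h RT.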
JMJD2A Tudor – qHTS Assay for Inhibitors of JMJD2A-Tudor Domain; Lysine-specific demethylase 4A (Homo sapiens), O75164; AlphaScreen JMJD2A-Tudor / H3K4me3 peptide binding; Potency, µM (highest dose often 114 µM), actives largely listed as inhibitors; 390,000 tested, 4.4% active; further: nearly all actives have a fitted effect of over 50% in size
Target sequence (O75164 whole entry, looked up, the tested form may be a part): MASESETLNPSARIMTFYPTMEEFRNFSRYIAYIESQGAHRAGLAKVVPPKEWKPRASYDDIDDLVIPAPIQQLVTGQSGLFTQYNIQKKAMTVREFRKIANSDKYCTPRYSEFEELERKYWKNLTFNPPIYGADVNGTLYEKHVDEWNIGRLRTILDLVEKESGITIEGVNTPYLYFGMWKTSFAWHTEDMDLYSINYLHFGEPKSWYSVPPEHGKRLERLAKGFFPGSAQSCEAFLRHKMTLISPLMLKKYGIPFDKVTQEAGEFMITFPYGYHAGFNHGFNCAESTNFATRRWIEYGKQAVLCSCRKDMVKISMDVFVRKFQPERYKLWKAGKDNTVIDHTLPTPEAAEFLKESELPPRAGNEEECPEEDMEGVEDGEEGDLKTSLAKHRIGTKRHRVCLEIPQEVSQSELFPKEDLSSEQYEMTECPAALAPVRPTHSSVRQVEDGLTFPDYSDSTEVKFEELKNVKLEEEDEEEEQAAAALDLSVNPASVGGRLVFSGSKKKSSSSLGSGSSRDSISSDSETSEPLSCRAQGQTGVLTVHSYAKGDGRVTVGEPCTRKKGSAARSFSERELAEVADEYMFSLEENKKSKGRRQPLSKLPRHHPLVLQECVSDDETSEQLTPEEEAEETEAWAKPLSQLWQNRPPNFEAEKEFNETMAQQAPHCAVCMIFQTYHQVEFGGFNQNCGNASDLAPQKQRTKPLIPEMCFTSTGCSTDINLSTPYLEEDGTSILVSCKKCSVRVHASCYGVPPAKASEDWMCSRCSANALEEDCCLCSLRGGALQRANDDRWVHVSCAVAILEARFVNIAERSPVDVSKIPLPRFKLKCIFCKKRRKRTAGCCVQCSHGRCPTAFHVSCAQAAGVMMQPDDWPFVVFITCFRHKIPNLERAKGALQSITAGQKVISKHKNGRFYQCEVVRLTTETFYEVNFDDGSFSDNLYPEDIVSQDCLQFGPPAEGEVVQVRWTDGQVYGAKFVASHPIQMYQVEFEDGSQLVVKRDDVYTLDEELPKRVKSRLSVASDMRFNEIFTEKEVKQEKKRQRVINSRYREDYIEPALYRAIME
BAZ2B block – qHTS Assay for Inhibitors of BAZ2B | 360,000 tested, 4.4% active | AlphaScreen BAZ2B-H3K14Ac peptide displacement | Potency, µM (doses to about 114 µM), hits mostly inhibitors; further: nearly all actives have a fitted effect of over 60% in size
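AlphaScreen luminescence quantifies BAZ2B engagement of H3K14Ac peptide; the protein and biotinylated peptide are both at 50 nM final, buffer PBS pH 7.4 with 0.01% Tween-20, all steps at room temperature.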
L3MBTL1 block – qHTS Assay for the Inhibitors of L3MBTL1 | Lethal(3)malignant brain tumor-like protein 1 (Homo sapiens), Q9Y468 | AlphaScreen L3MBTL1–H3K9me1 peptide binding | Potency, µM (top dose mostly 57.1 µM), hits mostly inhibitors | 230,000 tested, 0.66% active; further: nearly all actives have a fitted effect of over 60% in size
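AlphaScreen assay: L3MBTL1 (50 nM final) was preincubated 30 min at room temperature with biotinylated H3(1-15)K9me1 peptide (75 nM final), then 30 min with library compounds; streptavidin donor and nickel chelate acceptor beads (10 ug/mL final) added, 30 min dark.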
HP1b chromo inh – HTS for Inhibitors of HP1-beta Chromodomain Interactions with Methylated Histone Tails; 390,000 tested, 0.56% active; Potency, µM (titrated, usually from 114 µM), most hits filed as inhibitors; AlphaScreen HP1-beta / biotin-H3K9me3 peptide binding; Chromobox protein homolog 1 (Homo sapiens), P83916; AID 540317, 2011; further: nearly all actives have a fitted effect of over 70% in size
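HP1-beta protein (50 nM final) preincubated 30 min at room temperature with biotinylated H3(1-18)K9me3 peptide (50 nM) in PBS pH 7.4, 0.01% Tween-20, then compound added for 30 min. AlphaScreen streptavidin donor/nickel chelate acceptor beads (10 ug/mL final), 30 min dark, luminescence read.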
Hits are given with their value; – = inactive; ? = inconclusive; · = not tested or not shown; ! = a repeat was not active; [ ] = another dose, or the depositor's remark. The call rests on the fitted dose curve; in most records, active means well fitted curve in the direction sought with a large enough effect; inconclusive means small, poorly fitted or top-dose-only effect, or another doubt; inactive means no such curve, though single readings can be large; an effect the other way counts as inactive or inconclusive.

SMILES	Sfp PPTase inh	G9a block	JMJD2A Tudor	BAZ2B block	L3MBTL1 block	HP1b chromo inh
CC(=O)N1CCc2cc(C(=O)CN3CCN(C(=O)c4ccco4)CC3)ccc21	17.8µM	12.6µM	–	–	–	–
O=C(c1cccs1)N1N=C(c2ccccc2)CC1c1ccc(O)cc1 (configuration not stated)	20µM	?	–	–	–	?
S=c1[nH]nc(-c2ccccn2)n1/N=C/c1c(Cl)cccc1Cl	?	1.8µM	3.5µM	22µM	20µM	–
CC(CS(=O)(=O)c1cccc2cccnc12)N1CCCCC1 (configuration not stated)	–	25.1µM	–	–	–	–
COc1ccccc1CNS(=O)(=O)CCNC(=O)c1ccccc1	·	?	–	–	–	–
COC(=O)Nc1ccc(S(=O)(=O)N2CCCCC2C(=O)NCc2ccco2)cc1 (configuration not stated)	–	–[12.7 µM]	–	–	·	–
COC(=O)c1sc(NC(=O)C(C)C)c(C(=O)OC)c1C	–	–	–	?	–	–
O=C(c1ccco1)N1CCC2(CC1)CCN(C(c1ccccc1)c1ccccc1)CC2	–	–[12.7 µM]	·	·	·	·
CON(c1nc(Cl)nc(N(C)C)n1)S(=O)(=O)c1ccc(C)cc1	–	–	?	–	·	–
O=C(Nc1ccc(S(=O)(=O)Nc2ncccn2)cc1)c1cccc(Cl)c1	·	–	–	–	·	–
CCN(Cc1ccccc1)S(=O)(=O)c1ccc(C(=O)N(CCCN(C)C)c2nc3cc4c(cc3s2)OCCO4)cc1	·	40µM	45µM	35µM	–	?
Cc1nn(CC(=O)NC2CCC(C)CC2)c(C)c1[N+](=O)[O-] (configuration not stated)	·	–[2.33 µM]	–	–	–	–
COc1cccc(NC(=O)NC2(C(F)(F)F)Oc3ccccc3O2)c1	–	3.5µM	71µM	–	–	–
Cc1nnc(SCC(=O)Nc2cc(S(=O)(=O)N3CCOCC3)ccc2C)s1	·	–	–	–	–	–
Cc1cc(Nc2cccc(F)c2)nc(NCc2ccccc2)n1	56.2µM	–	–	–	–	–
COc1cc(/C=N/Nc2nncn2/N=C/c2ccc(O)c(OC)c2)ccc1O	?	–	–	–	–	–
C#CCCCO/N=C1/C[C@@H](O)[C@@H](O)[C@@H]2[C@@H]3C(=O)N(c4cccc(Oc5ccccc5)c4)C(=O)[C@H]3CC[C@H]12	–	·	·	·	·	·
COc1ccccc1NC(=S)N(Cc1ccc(C)cc1)Cc1ccccn1	45µM	–	–	–	·	–
CCOC(=O)C1CCN(c2cc3c(cc2NC(=O)c2ccccc2Br)n(C)c(=O)n3C)CC1	–	·	?	50.1µM	·	–
CC(C)Cc1nnc(NS(=O)(=O)c2ccc([N+](=O)[O-])cc2)s1	?	–[0.501 µM]	–	?	–[2.29 µM]	–
COc1ccc(C(=O)N/N=C/c2ccc(OC)c(COc3ccc(F)cc3)c2)cc1	–	·	–	–	·	–
COc1ccc(N2CCN(c3oc(-c4ccco4)nc3C#N)CC2)cc1	–	25µM	32µM	·	?	?
Cc1cccc(S(=O)(=O)c2c(N)n(/N=C/c3ccco3)c3nc4ccccc4nc23)c1	–	–	–	–	–	–
O=C(NCc1ccc(F)cc1)c1ccc(CS(=O)(=O)c2ccc(Cl)cc2)o1	·	–	–	–	·	–
S=C1NCCc2ccc(Cl)cc2C1c1ccccc1 (configuration not stated)	–	–	?	39.8µM	–	?
SMILES	Sfp PPTase inh	G9a block	JMJD2A Tudor	BAZ2B block	L3MBTL1 block	HP1b chromo inh
CCN1CC(CN(C)Cc2nc(-c3ccco3)oc2C)CC1=O (configuration not stated)	–	79.4µM	–	–	–	–
COc1ccc(-n2c(-c3cnccn3)n[nH]c2=S)cc1	50µM	5µM	8.9µM	?	–	–
Nc1nc(-c2ccccn2)nc(N)c1Cc1ccccc1F	–	–	?	6.3µM	4µM	–
COc1cccc(CN2CCN(C(=O)c3cccc4ccccc34)CC2)c1	–	·	28.2µM	–	–	?
Cc1ccc(C(=O)c2coc3cc([N+](=O)[O-])c(O)c([N+](=O)[O-])c23)cc1	39.8µM	8.91µM	56.2µM	44.7µM	?	?
COc1cc(/C=N/N=C2/SCC(=O)N2c2ccc(O)cc2)ccc1O	–	–	8.9µM	–	·	–
O=C(NCc1ccc2[nH]c3c(c2c1)CCCC3)c1ccc(S(=O)(=O)N2CCOCC2)cc1	–	40µM	–	?	–	–
CSc1nc(=S)c2[nH]c(=S)[nH]c2[nH]1	2.51µM	0.631µM	25.1µM	79.4µM	–	20µM
CCOC(=O)c1ccc2c(c1)N(Cc1cccc(C(F)(F)F)c1)C(=O)c1ccccc1S2(=O)=O	·	–	?	–	·	–
Oc1c(C(c2ccc(Cl)cc2Cl)N2CCN(Cc3ccccc3)CC2)sc2nc(-c3ccco3)nn12 (configuration not stated)	·	12.6µM	?	?	·	?
COc1ccc(NC(=S)Nc2ccccc2OC)c(OC)c1	?	–	?	–	–	?
CCOCCCNC(=S)N1CCC(C(=O)c2ccc(C)cc2)CC1	–	–	–	–	–	–
O=C(O)Cc1cn(-c2ccccc2)nc1-c1ccccc1	–	–	–	–	–	–
COc1cccc2c1OC(=O)CC2c1ccccc1C (configuration not stated)	–	–	·	·	·	·
Cc1ccc(C(=O)Nc2ccc(Br)cc2)cc1S(=O)(=O)N1CCOCC1	·	–	–	–	·	–
CCNC(=S)N/N=C(\C)c1ccc2ccccc2c1	–	?	·	35µM	–	·
Cn1/c(=N/N=C/c2ccccn2)sc2ccccc21	–	?	89µM	?	?	?
CCOc1cc(-c2nnc(NC(=O)c3ccco3)o2)cc(OCC)c1OCC	·	–	–	–	–	–
COc1ccc(S(=O)(=O)N(C(=O)c2ccncc2)c2ccc(OC(=O)c3ccncc3)cc2)cc1	–	35µM	–	–	·	–
N#Cc1nc(Nc2ccccc2)nc(NC2CCCC2)n1	·	·	–	·	·	·
C=CCc1cc(OC)ccc1OCC(O)CN1CCN(c2ccc(OC)cc2)CC1 (configuration not stated)	–	28.2µM	44.7µM	35.5µM	–	–
C=C(C)[C@@H]1C2=CC(C(=O)OC)=C(C[C@@H](C(=C)C)[C@H]3O[C@H]3C3=C[C@H]1OC3=O)O2	·	·	–	·	·	–
Cc1cc(C)c(NC(=O)Cn2nnc(-c3nc(-c4ccccc4)no3)c2N)c(C)c1	·	?	–	–	·	–
Cn1c(=O)n(C)c2cc([N+](=O)[O-])c(N3CCN(C(=O)c4cccc(Cl)c4)CC3)cc21	–	–	–	56µM	–	–
CNc1cccccc1=S	–	3.5µM	11µM	10µM	4µM	–
